Holding throughout (experiment): NCI-60 one-dose screen, 48 h (100 = growth as untreated, 0 = no growth, -100 = all killed)
One assay relates to HCT-15 colon. The settings on record: 10 µM unless noted.
Another assay has as its system HT29 colon. The settings on record: 10 µM unless noted.
In a further assay the test system is SNB-75 CNS. As to conditions: 10 µM unless noted.
For a further assay, the system named is SNB-19 CNS. As to conditions: 10 µM unless noted.
Another assay relates to U251 CNS. The settings on record: 10 µM unless noted.
The subject of the next assay is PC-3 prostate. As to conditions: 10 µM unless noted.
The next assay concerns SK-MEL-5 melanoma. The settings on record: 10 µM unless noted.
The next assay concerns UACC-62 melanoma. The settings on record: 10 µM unless noted.
The test system of another assay is LOX IMVI melanoma. The settings on record: 10 µM unless noted.
For a further assay, the system named is SK-MEL-28 melanoma. The settings on record: 10 µM unless noted.
In another assay the test system is EKVX NSCLC. The settings on record: 10 µM unless noted.
A further assay deals with SN12C renal. As to conditions: 10 µM unless noted.
Another assay concerns UO-31 renal. The settings on record: 10 µM unless noted.
Another assay relates to TK-10 renal. The settings on record: 10 µM unless noted.
For the next assay, the system named is ACHN renal. As to conditions: 10 µM unless noted.
A further assay concerns CAKI-1 renal. The settings on record: 10 µM.
The subject of another assay is A498 renal. As to conditions: 10 µM unless noted.
The subject of a further assay is CCRF-CEM leukemia. As to conditions: 10 µM unless noted.
A further assay deals with SK-MEL-2 melanoma. The settings on record: 10 µM unless noted.
The subject of a further assay is MOLT-4 leukemia. As to conditions: 10 µM unless noted.

Molecules are shown by their SMILES. About 83,000 compounds went through this panel and 20% of them were active in at least one assay; those are over-represented in the sample as a whole.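 Assay: single dose, 48 h. Readout: percent growth (0 = no net growth; negative = cell death). Active: <10.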 Unmarked numbers belong to inactive results. Activity calls are given as the source filed them.

As to `COc1cc2c3c(n(CCCN4CCC[C@H]4C(N)=O)c(=O)c2cc1OC)-c1cc2c(cc1C3=O)OCO2`, the growth is 11.9% in the assay on HCT-15 colon; 6.94% (active) in the assay on HT29 colon; 12% in the assay with SNB-75 CNS; 21.2% with SNB-19 CNS; -21.6% (active) in the assay on U251 CNS; 39.7% in the assay on PC-3 prostate. Further, the growth was -46.1% (active) in the assay with SK-MEL-5 melanoma; -43.5% (active) in the assay on UACC-62 melanoma; -28.3% (active) in the assay with LOX IMVI melanoma; 52.1% in the assay with SK-MEL-28 melanoma; 36.2% in the assay with EKVX NSCLC; 17% with SN12C renal. Besides, the growth is 17.5% in the assay on UO-31 renal; 59% in the assay with TK-10 renal; 0.589% (active) in the assay with ACHN renal; 14.6% in the assay with CAKI-1 renal; -31% (active) in the assay with A498 renal; -4.01% (active) in the assay with CCRF-CEM leukemia.

As for `COCCOc1ccc(-c2csc(NC(=O)CN3CCN(CCO)CC3)n2)cc1NS(=O)(=O)c1cccc2c(N(C)C)cccc12`, the growth with HCT-15 colon is 85%; in the assay on HT29 colon it was -68.5% (active); in the assay with SNB-75 CNS, 88.6%; in the assay with SNB-19 CNS, 62.2%; with U251 CNS, 49.1%; with PC-3 prostate, 76.1%. The growth with SK-MEL-5 melanoma is 86.5%; with UACC-62 melanoma it was 80.5%; in the assay with LOX IMVI melanoma it was 11.8%; in the assay on SK-MEL-28 melanoma it was 30.8%; in the assay on EKVX NSCLC it was 80.5%; with SN12C renal, 81.1%. Also, the growth in the assay with UO-31 renal is 65.3%; with TK-10 renal it was 107%; with ACHN renal, 85.8%; with CAKI-1 renal it was 92%; with A498 renal, 79.4%; in the assay on CCRF-CEM leukemia, 46.3%.

Consider `COc1ccc2c(C3=C(c4cn(C)c5ccccc45)C(=O)NC3=O)coc2c1`, for which the growth was 20% with HCT-15 colon; 6.25% (active) in the assay on HT29 colon; 17.6% in the assay on SNB-75 CNS; 37.9% with SNB-19 CNS; 15.8% with U251 CNS; 21.9% in the assay on PC-3 prostate. For the same compound, the growth with SK-MEL-5 melanoma was 42.4%; with UACC-62 melanoma, 29.5%; in the assay on LOX IMVI melanoma, 34.8%; with SK-MEL-28 melanoma, 65.2%; in the assay with EKVX NSCLC, 50.7%; in the assay on SN12C renal, 32.3%. The growth with UO-31 renal is 37.8%; in the assay with TK-10 renal it was 79.4%; in the assay with ACHN renal, 37.4%; in the assay with CAKI-1 renal, 42%; with A498 renal, 34.9%; in the assay on CCRF-CEM leukemia it was 18.8%.

For the compound `CCN1C(=O)N(CC)C2SC(N/N=C/c3ccccc3)=NC21` (stereo unspecified), the growth was 16.9% in the assay on HCT-15 colon; -0.975% (active) in the assay on HT29 colon; 37.4% with SNB-75 CNS; 27.3% in the assay with SNB-19 CNS; 17.1% in the assay with U251 CNS; 28% in the assay on PC-3 prostate. Also, the growth in the assay with SK-MEL-5 melanoma was 12.1%; in the assay on UACC-62 melanoma, 37%; in the assay on LOX IMVI melanoma it was 17.3%; with SK-MEL-28 melanoma it was 58.1%; with SK-MEL-2 melanoma, 9.45% (active); in the assay on SN12C renal, 34.4%. Moreover, the growth was 54.6% in the assay with UO-31 renal; 81.3% in the assay on TK-10 renal; 36% with ACHN renal; 40.1% in the assay on CAKI-1 renal; -19.2% (active) with A498 renal; 16.7% in the assay with CCRF-CEM leukemia. The growth in the assay on MOLT-4 leukemia was 21.4%.

Consider `C=CCn1c(SCC(=O)Nc2cccc(C(=O)/C=C/c3ccc(C)cc3)c2)nc2ccccc2c1=O`, for which the growth is 62% with HCT-15 colon; 72.7% in the assay on HT29 colon; 78.4% in the assay on SNB-75 CNS; 81.7% in the assay on SNB-19 CNS; 72% in the assay on U251 CNS; 72.5% in the assay with PC-3 prostate. The growth is 97.2% in the assay with SK-MEL-5 melanoma; 76.7% in the assay on UACC-62 melanoma; 73.8% in the assay on LOX IMVI melanoma; 95.3% in the assay with SK-MEL-28 melanoma; 91.5% in the assay with EKVX NSCLC; 91.5% in the assay on SN12C renal. Besides, the growth with UO-31 renal is 63.9%; with TK-10 renal, 105%; with ACHN renal, 89.5%; with CAKI-1 renal, 80%; in the assay on A498 renal, 85.9%; in the assay with CCRF-CEM leukemia, 98.4%.

Take `Cc1csc(Nc2cccc(Nc3nc(C)cs3)c2)n1`: the growth with HCT-15 colon is 79.1%; in the assay with HT29 colon, 105%; with SNB-75 CNS it was 97.4%; in the assay with SNB-19 CNS, 82.3%; in the assay on U251 CNS, 83.3%; in the assay on PC-3 prostate, 77.1%. Moreover, the growth in the assay on SK-MEL-5 melanoma was 44.9%; in the assay with UACC-62 melanoma, 66.9%; in the assay with LOX IMVI melanoma, 74.5%; in the assay on SK-MEL-28 melanoma, 84.3%; in the assay on EKVX NSCLC, 61.4%; in the assay on SN12C renal, 88.2%. Besides, the growth with UO-31 renal was 67.1%; with TK-10 renal, 101%; in the assay on ACHN renal, 75.4%; in the assay on CAKI-1 renal, 78.1%; in the assay with A498 renal, 47.3%; with CCRF-CEM leukemia, 89%. For the same compound, the growth with MOLT-4 leukemia was 70.8%.

For `COc1ccc(-c2no[n+]([O-])c2Nc2ccccc2Br)cc1`, the growth in the assay on HCT-15 colon is 97.1%; in the assay with HT29 colon it was 119%; in the assay on SNB-75 CNS, 92%; in the assay on SNB-19 CNS, 89.5%; in the assay with U251 CNS, 95%; in the assay on PC-3 prostate, 76.8%. The growth is 93.5% with SK-MEL-5 melanoma; 71.6% with UACC-62 melanoma; 95.6% with LOX IMVI melanoma; 99.8% in the assay on SK-MEL-28 melanoma; 96.1% in the assay on EKVX NSCLC; 90.4% in the assay with SN12C renal. In addition, the growth is 69.6% in the assay with UO-31 renal; 145% in the assay on TK-10 renal; 89.2% in the assay on ACHN renal; 86% in the assay on CAKI-1 renal; 113% with A498 renal; 109% with CCRF-CEM leukemia.

Take `O=C1c2c(c3c4ccc(Br)cc4oc3c3[nH]c4ccccc4c23)C(=O)N1CCO`: the growth in the assay with HCT-15 colon was 53%; in the assay with HT29 colon, 58.3%; in the assay on SNB-75 CNS, 88.7%; in the assay with SNB-19 CNS, 32.8%; in the assay with U251 CNS it was 23.5%; with PC-3 prostate it was 51.6%. The growth in the assay with SK-MEL-5 melanoma was 17.3%; with UACC-62 melanoma it was 23.5%; in the assay on LOX IMVI melanoma, 7.54% (active); in the assay on SK-MEL-28 melanoma it was 70.2%; in the assay with EKVX NSCLC it was 53.7%; with SN12C renal it was 34%. Besides, the growth is 25.6% with UO-31 renal; 107% with TK-10 renal; 12% in the assay on ACHN renal; 23.6% in the assay with CAKI-1 renal; 52.4% in the assay on A498 renal; 21.7% with CCRF-CEM leukemia.

(Values after PubChem BioAssay (NCI).)
